In PubChem BioAssay (NCATS):
Inconclusive results are not listed. Active and inactive are the calls of the source. Calls come from the whole dose curve; as a rule, active = well fitted inhibition curve with a large enough effect; inconclusive = small, poorly fitted or top-dose-only effect; inactive = flat fitted curve, though single readings scatter.

Tested on: CP329
Experiment: qHTS profiling for inhibitors of Plasmodium falciparum proliferation (AID 504749); note: nearly all actives have a fitted effect of over 60% in size;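 for activity, negative = inhibition: 0% = DMSO vehicle and full inhibition = artemisinin control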
Conditions: P. falciparum in erythrocytes, SYBR Green DNA, 72 h; series mostly up to 28.7 µM; activity, negative = inhibition: at the top concentration
How it was run: (§1)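 P. falciparum-infected erythrocytes (0.3% parasitemia, 2.5% hematocrit) incubated with compound 72 h at 37 C, 5% CO2. Parasite DNA detected by SYBR Green after lysis, overnight at room temperature; normalised to 0.29 uM artemisinin and DMSO.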
Potency is the fitted concentration of half-maximal effect.

activity, negative = inhibition, inactive:
CC(=O)OCC(=O)[C@@]1(O)CCC2C3C[C@H](C)C4=CC(=O)C=CC4(C)C3C(O)CC21C (stereo partly specified) 5.37%
CC1(C)C2CC[C@]1(C)[C@@H](O)C2 -2.8%
OCC1O[C@H](Oc2ccc(O)cc2)C(O)C(O)C1O (stereo partly specified) 1.99%
Nc1nc(F)nc2c1ncn2[C@@H]1O[C@H](CO)[C@@H](O)[C@H]1O 2.71%
CC1OC(OC2CCC3(C)C(CCC4C3CC(O)C3(C)C(C5=CC(=O)OC5)CCC43O)C2)CC(O)C1OC1CC(O)C(OC2CC(O)C(OC3OC(CO)C(O)C(O)C3O)C(C)O2)C(C)O1 (stereo unspecified) -3.68%
CC1OC(OCC2OC(Oc3c(-c4ccc(OCCO)c(OCCO)c4)oc4cc(OCCO)cc(O)c4c3=O)C(O)C(O)C2O)[C@@H](O)C(O)C1O (stereo partly specified) -0.762%

Tested on: CP335
Experiment: as above
Conditions: P. falciparum in erythrocytes, SYBR Green DNA, 72 h; series mostly up to 28.7 µM; activity, negative = inhibition: at the top concentration
How it was run: as §1

activity, negative = inhibition, inactive:
CCCCCCCCCCCCCCCC(=O)OC[C@H](O)[C@H]1OC[C@@H](O)[C@@H]1O 4.08%
C[C@H]1OC(OC2C(O)[C@@H](O)C(OC3C(O)[C@@H](O)C(O)O[C@@H]3CO)O[C@@H]2CO)[C@H](O)C(O)C1N[C@H]1C=C(CO)[C@@H](O)[C@H](O)C1O (stereo partly specified) 0.819%
CC(=O)N[C@H]1[C@H](O[C@@H]2c3ccc(c(Cl)c3)Oc3cc4cc(c3O[C@@H]3O[C@H](CO)[C@@H](O)[C@H](O)C3C)Oc3ccc(cc3Cl)C[C@H]3NC(=O)[C@@H](N)c5ccc(O)c(c5)Oc5cc(O)cc(c5)[C@H](NC3=O)C(=O)N[C@H]4C(=O)N[C@H]3C(=O)N[C@@H]2C(=O)N[C@@H](C(=O)O)c2cc(O)cc(O[C@H]4O[C@H](CO)[C@@H](O)C(O)[C@@H]4O)c2-c2cc3ccc2O)O[C@H](CO)[C@@H](O)[C@@H]1O (stereo partly specified) 0.456% [at 12.8 µM]
CC1(Cn2ccnn2)[C@H](C(=O)O)N2C(=O)C[C@H]2S1(=O)=O (stereo partly specified) -0.793%
CCCC(=O)O[C@]1(C(=O)COC(C)=O)CC[C@H]2C3C[C@H](F)C4=CC(=O)C=CC4(C)[C@@]3(F)[C@@H](O)CC21C (stereo partly specified) -17.4%
OCCN1CC(O)C(O)C(O)C1CO (stereo unspecified) 9.77%
O=C(OC[C@@H]1O[C@@](O)(COC(=O)c2cccnc2)[C@H](OC(=O)c2cccnc2)[C@H]1OC(=O)c1cccnc1)c1cccnc1 4.9%
O=[N+]([O-])O[C@H]1CO[C@H]2[C@@H]1OC[C@H]2O 3.99%
COc1cccc(OC)c1C(=O)NC1C(=O)N2C1SC(C)(C)C2C(=O)O (stereo unspecified) -1.94%
NC[C@@H]1O[C@H](OC2[C@@H](CO)O[C@@H](OC3[C@H](O)[C@H](N)C[C@H](N)[C@H]3OC3O[C@H](CO)[C@@H](O)[C@H](O)[C@@H]3N)[C@H]2O)C(N)[C@H](O)[C@@H]1O (stereo partly specified) 0.323%
Cc1ccc(S(=O)(=O)NC(=O)NC(C)Cc2ccccc2)cc1 (stereo unspecified) 4.01%
OCCOC[C@H]1O[C@H](OCCO)[C@H](OCCO)[C@@H](OCCO)[C@@H]1OCCO (tested in a mixture with another compound) 7.61%
C[S+](C)CC[C@H](N)C(=O)O 3.83%
CC[C@@H]1/C=C(\C)C[C@H](C)C[C@H](OC)[C@H]2O[C@@](O)(C(=O)C(=O)N3CCCC[C@H]3C(=O)O[C@H](/C(C)=C/[C@@H]3CC[C@H](Cl)[C@H](OC)C3)[C@H](C)[C@@H](O)CC1=O)[C@H](C)C[C@@H]2OC -1.05%
NC(=O)C1CC2(NC(=O)NC2=O)c2cc(F)ccc2O1 (stereo unspecified) 3.65%
CN1[C@@H]2CC[C@@H]1CC(OC(=O)[C@H](CO)c1ccccc1)C2 (stereo partly specified) -0.0865%
CCCCCCCCCCCC(=O)OCC(O)C1OCC(O)C1O (stereo unspecified) 6.42%
C/C1=C2/[N-]C(C(CC(N)=O)[C@@]2(C)CCC(=O)NCC(C)OP(=O)([O-])O[C@H]2[C@@H](O)[C@@H](n3cnc4cc(C)c(C)cc43)O[C@@H]2CO)[C@]2(C)N=C(/C(C)=C3N=C(/C=C4N=C1C(CCC(N)=O)C\4(C)C)[C@@H](CCC(N)=O)[C@]\3(C)CC(N)=O)[C@@H](CCC(N)=O)[C@]2(C)CC(N)=O.CC(=O)O.[Co] (stereo partly specified) -14.5%
CC1(C)OC[C@@H]2O[C@@]3(C(=O)O)OC(C)(C)O[C@@H]3[C@@H]2O1 1.86%
Cc1ccccc1N1C(=O)c2cc(N)ccc2N/C1=C\F -0.554%
O=C1C(I)=CC(=C(c2cc(I)c(O)c(I)c2)c2ccccc2C(=O)O)C=C1I -8.32%
NC(=O)NC(CCC(=O)O)C(=O)O (stereo unspecified) 5.63%
CC(=O)OCC(=O)[C@@]1(O)CCC2C3C[C@H](C)C4=CC(=O)C=CC4(C)C3C(O)CC21C (stereo partly specified) 6.64%
CC1(C)C2CC[C@]1(C)[C@@H](O)C2 1.42%
OCC1O[C@H](Oc2ccc(O)cc2)C(O)C(O)C1O (stereo partly specified) 5.58%
Nc1nc(F)nc2c1ncn2[C@@H]1O[C@H](CO)[C@@H](O)[C@H]1O 1.57%
CC1OC(OC2CCC3(C)C(CCC4C3CC(O)C3(C)C(C5=CC(=O)OC5)CCC43O)C2)CC(O)C1OC1CC(O)C(OC2CC(O)C(OC3OC(CO)C(O)C(O)C3O)C(C)O2)C(C)O1 (stereo unspecified) 5.81%
CC1OC(OCC2OC(Oc3c(-c4ccc(OCCO)c(OCCO)c4)oc4cc(OCCO)cc(O)c4c3=O)C(O)C(O)C2O)[C@@H](O)C(O)C1O (stereo partly specified) 1.59%

Potency, active:
CCCCC(=O)OCC(=O)[C@]1(O)Cc2c(O)c3c(c(O)c2[C@H](OC2CC(NC(=O)C(F)(F)F)C(O)C(C)O2)C1)C(=O)c1c(OC)cccc1C3=O (stereo partly specified) 1510 nM
C[C@H]1[C@@H](OC(=O)CCC(=O)O)OC2OC3(C)CC[C@H]4[C@H](C)CC[C@@H]1[C@@]24OO3 (stereo partly specified) 4.8 nM
COc1cc2c(cc1O)CCN[C@@]21CS[C@H]2c3c(OC(C)=O)c(C)c4c(c3C(COC1=O)N1C2C2c3c(cc(C)c(OC)c3O)CC([C@@H]1O)N2C)OCO4 (stereo partly specified) 0.4 nM
C[n+]1c2cc(N)ccc2cc2ccc(N)cc21 849 nM
CC[C@@]1(O)C[C@H](O[C@H]2C[C@@H](N(C)C)[C@@H](O[C@H]3C[C@@H](O)[C@@H](O[C@H]4CCC(=O)[C@@H](C)O4)[C@@H](C)O3)[C@@H](C)O2)c2c(cc3c(c2O)C(=O)c2c(O)cccc2C3=O)[C@H]1C(=O)OC 169 nM
CCC(C(=O)O)C1OC(C(C)C(O)C(C)C(=O)C(CC)C2OC3(C=CC(O)C4(CCC(C)(C5CCC(O)(CC)C(C)O5)O4)O3)C(C)CC2C)C(C)CC1C (stereo unspecified) 42.6 nM
CN[C@H](C)CCC=C(C)C 239 nM
